Laboratory results from ChEMBL document CHEMBL1961873, “Compounds: GSK PKIS; Assays: Nanosyn kinase panel” (2012).

How the values were obtained:
[1] = molecular target: Serine/threonine-protein kinase PAK 6 (Homo sapiens) (UniProt Q9NQU5); settings: at 1 µM;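 further: values are mean percent inhibition of PAK6 kinase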
[2] = system: Tyrosine-protein kinase ABL1 (Homo sapiens), P00519 [E255K]; settings: at 0.1 µM
[3] = system: Tyrosine-protein kinase ABL1 (Homo sapiens), P00519 [E255K]; settings: at 1 µM
[4] = system: Tyrosine-protein kinase ABL1 (Homo sapiens), P00519 [H396P]; settings: at 0.1 µM
[5] = system: Tyrosine-protein kinase ABL1 (Homo sapiens), P00519 [H396P]; settings: at 1 µM
[6] = system: Tyrosine-protein kinase ABL1 (Homo sapiens), P00519 [M351T]; settings: at 0.1 µM
[7] = system: Tyrosine-protein kinase ABL1 (Homo sapiens), P00519 [M351T]; settings: at 1 µM
[8] = system: Tyrosine-protein kinase ABL1 (Homo sapiens), P00519 [Q252H]; settings: at 0.1 µM
[9] = system: Tyrosine-protein kinase ABL1 (Homo sapiens), P00519 [Q252H]; settings: at 1 µM
[10] = system: Tyrosine-protein kinase ABL1 (Homo sapiens), P00519 [T315I]; settings: at 0.1 µM
[11] = system: Tyrosine-protein kinase ABL1 (Homo sapiens), P00519 [T315I]; settings: at 1 µM
[12] = system: Tyrosine-protein kinase ABL1 (Homo sapiens), P00519 [Y253F]; settings: at 0.1 µM
[13] = system: Tyrosine-protein kinase ABL1 (Homo sapiens), P00519 [Y253F]; settings: at 1 µM
[14] = molecular target: Tyrosine-protein kinase ABL1 (Homo sapiens) (UniProt P00519); settings: at 0.1 µM
[15] = molecular target: Tyrosine-protein kinase ABL1 (Homo sapiens) (UniProt P00519); settings: at 1 µM
[16] = molecular target: ALK tyrosine kinase receptor (Homo sapiens) (UniProt Q9UM73); settings: at 0.1 µM
ALK tyrosine kinase receptor (Homo sapiens), sequence (Q9UM73 19-1620 limits assumed): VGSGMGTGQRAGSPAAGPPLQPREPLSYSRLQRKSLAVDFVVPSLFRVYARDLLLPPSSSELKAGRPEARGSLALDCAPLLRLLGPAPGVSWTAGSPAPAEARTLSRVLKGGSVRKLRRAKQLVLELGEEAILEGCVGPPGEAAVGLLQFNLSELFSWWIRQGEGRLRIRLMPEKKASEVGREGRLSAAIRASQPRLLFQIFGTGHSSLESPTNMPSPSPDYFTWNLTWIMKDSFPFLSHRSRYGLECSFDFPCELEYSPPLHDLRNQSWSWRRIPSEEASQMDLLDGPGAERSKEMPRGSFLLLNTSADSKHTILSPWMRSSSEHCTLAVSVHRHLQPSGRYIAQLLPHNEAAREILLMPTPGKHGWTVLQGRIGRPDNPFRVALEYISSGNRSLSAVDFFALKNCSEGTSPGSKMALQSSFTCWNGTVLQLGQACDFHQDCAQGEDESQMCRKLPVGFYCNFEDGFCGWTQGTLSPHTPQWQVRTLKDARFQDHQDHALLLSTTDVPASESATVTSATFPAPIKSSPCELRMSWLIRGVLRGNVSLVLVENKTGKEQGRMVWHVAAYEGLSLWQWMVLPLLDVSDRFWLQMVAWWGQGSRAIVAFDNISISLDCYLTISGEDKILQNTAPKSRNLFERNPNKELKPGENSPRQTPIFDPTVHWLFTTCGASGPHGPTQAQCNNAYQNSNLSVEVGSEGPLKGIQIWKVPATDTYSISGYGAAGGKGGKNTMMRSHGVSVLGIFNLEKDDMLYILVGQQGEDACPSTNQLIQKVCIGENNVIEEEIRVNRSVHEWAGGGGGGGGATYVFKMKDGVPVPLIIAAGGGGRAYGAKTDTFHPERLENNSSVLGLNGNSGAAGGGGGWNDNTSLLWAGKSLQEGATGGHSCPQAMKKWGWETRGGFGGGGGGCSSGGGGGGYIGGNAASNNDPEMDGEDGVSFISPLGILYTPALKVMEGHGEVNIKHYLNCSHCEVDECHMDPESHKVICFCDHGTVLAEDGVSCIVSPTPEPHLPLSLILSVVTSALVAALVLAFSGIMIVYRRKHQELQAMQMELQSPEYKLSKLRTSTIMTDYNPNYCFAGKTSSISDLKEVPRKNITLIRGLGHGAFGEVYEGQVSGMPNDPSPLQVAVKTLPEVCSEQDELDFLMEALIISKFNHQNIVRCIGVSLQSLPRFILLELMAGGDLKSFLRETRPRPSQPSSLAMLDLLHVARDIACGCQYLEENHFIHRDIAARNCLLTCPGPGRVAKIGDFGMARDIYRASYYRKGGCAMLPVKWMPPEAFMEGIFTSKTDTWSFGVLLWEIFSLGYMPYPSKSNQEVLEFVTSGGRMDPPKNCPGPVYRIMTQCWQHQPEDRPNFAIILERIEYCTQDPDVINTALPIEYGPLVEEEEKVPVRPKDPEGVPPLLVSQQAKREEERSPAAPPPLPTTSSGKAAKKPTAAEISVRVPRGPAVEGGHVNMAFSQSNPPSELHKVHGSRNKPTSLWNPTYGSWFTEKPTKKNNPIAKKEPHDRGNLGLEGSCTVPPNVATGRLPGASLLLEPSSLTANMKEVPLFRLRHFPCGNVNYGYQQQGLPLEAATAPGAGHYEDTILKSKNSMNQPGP

[17] = molecular target: ALK tyrosine kinase receptor (Homo sapiens) (UniProt Q9UM73); settings: at 1 µM
[18] = molecular target: Tyrosine-protein kinase ABL2 (Homo sapiens) (UniProt P42684); settings: at 0.1 µM
Tyrosine-protein kinase ABL2 (Homo sapiens), sequence (P42684 whole entry): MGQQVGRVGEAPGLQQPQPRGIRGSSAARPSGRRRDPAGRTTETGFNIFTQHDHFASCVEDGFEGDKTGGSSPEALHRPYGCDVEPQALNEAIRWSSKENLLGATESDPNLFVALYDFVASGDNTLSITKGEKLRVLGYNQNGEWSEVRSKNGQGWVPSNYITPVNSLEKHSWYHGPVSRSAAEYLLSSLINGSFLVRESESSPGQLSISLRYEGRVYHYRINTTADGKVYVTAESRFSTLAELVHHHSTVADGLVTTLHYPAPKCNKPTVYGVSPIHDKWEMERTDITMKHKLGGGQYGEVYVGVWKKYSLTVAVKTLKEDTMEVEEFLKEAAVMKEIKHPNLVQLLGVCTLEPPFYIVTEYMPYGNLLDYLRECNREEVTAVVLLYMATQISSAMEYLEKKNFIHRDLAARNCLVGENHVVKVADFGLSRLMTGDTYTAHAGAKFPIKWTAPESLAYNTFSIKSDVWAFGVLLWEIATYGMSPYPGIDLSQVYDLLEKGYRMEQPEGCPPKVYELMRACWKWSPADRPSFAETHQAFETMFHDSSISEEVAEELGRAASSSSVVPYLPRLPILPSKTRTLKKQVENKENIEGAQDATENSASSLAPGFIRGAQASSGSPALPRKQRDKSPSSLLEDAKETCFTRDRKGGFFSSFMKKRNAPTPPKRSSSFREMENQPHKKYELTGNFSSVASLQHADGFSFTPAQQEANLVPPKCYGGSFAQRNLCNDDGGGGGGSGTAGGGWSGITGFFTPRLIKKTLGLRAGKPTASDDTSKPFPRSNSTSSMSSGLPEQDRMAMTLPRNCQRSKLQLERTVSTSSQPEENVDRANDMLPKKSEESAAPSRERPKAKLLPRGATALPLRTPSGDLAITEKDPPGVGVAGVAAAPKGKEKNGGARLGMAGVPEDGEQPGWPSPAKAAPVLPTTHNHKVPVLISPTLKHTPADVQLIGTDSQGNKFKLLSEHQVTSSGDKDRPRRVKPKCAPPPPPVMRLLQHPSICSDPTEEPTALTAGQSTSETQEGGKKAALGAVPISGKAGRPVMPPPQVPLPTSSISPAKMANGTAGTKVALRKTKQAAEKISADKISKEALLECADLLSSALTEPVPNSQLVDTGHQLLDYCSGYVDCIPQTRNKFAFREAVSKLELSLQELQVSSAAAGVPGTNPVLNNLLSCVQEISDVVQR

[19] = molecular target: Tyrosine-protein kinase ABL2 (Homo sapiens) (UniProt P42684); settings: at 1 µM
[20] = molecular target: Tyrosine-protein kinase receptor UFO (Homo sapiens) (UniProt P30530); settings: at 0.1 µM;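 further: values are mean percent inhibition of AXL from the GSK PKIS screen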
Tyrosine-protein kinase receptor UFO (Homo sapiens), sequence (P30530 whole entry): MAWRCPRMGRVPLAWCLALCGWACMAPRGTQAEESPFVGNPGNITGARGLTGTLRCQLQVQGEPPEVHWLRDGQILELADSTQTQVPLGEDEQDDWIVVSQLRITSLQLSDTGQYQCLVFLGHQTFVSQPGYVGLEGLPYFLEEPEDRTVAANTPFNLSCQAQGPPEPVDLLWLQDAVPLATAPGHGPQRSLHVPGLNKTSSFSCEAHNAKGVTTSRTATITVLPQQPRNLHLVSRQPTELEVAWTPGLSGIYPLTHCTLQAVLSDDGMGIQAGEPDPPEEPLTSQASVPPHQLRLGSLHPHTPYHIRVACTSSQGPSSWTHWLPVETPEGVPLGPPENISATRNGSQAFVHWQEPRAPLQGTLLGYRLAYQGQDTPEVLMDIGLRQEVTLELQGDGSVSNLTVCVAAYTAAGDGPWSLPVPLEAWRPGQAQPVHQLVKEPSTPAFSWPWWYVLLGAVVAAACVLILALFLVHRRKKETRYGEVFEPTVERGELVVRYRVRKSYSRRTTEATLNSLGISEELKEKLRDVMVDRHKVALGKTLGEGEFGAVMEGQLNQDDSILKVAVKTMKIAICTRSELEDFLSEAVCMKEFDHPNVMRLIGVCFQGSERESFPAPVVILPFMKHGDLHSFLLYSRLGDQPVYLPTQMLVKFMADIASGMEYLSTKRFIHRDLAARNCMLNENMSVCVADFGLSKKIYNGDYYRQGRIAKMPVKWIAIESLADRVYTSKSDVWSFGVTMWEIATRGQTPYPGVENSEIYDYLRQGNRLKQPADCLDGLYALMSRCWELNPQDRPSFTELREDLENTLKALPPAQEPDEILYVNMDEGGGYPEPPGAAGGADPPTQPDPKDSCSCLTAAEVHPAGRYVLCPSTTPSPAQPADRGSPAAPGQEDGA

Serine/threonine-protein kinase PAK 6 (Homo sapiens), sequence (Q9NQU5 whole entry, looked up): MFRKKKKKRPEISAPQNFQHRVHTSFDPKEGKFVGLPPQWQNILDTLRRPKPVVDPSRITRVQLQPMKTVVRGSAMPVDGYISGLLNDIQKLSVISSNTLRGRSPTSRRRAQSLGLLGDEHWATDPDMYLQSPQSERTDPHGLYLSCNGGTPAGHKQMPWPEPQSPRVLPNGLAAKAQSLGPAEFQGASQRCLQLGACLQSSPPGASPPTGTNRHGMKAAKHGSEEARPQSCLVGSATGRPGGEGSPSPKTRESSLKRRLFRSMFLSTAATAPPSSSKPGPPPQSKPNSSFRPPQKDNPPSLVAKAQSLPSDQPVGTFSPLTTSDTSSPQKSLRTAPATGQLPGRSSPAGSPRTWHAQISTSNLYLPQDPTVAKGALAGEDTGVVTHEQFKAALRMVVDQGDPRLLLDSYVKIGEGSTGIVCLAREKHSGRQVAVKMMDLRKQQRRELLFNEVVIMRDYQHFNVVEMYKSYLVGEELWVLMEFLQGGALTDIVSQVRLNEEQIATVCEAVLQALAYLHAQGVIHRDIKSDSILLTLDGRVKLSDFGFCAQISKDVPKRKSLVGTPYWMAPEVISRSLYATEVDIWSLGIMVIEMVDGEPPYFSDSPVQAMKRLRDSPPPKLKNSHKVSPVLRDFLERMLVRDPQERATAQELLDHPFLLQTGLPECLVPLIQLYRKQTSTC

Compound | inhibition [1] [%] | inhibition [2] [%] | inhibition [3] [%] | inhibition [4] [%] | inhibition [5] [%] | inhibition [6] [%] | inhibition [7] [%] | inhibition [8] [%] | inhibition [9] [%] | inhibition [10] [%] | inhibition [11] [%] | inhibition [12] [%] | inhibition [13] [%] | inhibition [14] [%] | inhibition [15] [%] | inhibition [16] [%] | inhibition [17] [%] | inhibition [18] [%] | inhibition [19] [%] | inhibition [20] [%]
CCCN(CCS(C)(=O)=O)Cc1ccc(-c2ccc3ncnc(Nc4ccc(OCc5cccc(F)c5)c(Cl)c4)c3c2)o1 | 0.49 | 2.99 | 2.9 | 3.87 | 1.99 | 3.22 | 3.73 | 3.51 | 3.02 | 1.81 | 2.18 | 3.73 | 3.01 | 6.06 | 6.41 | 1.67 | 4.89 | 7.3 | 5.25 | -1.63
COc1ccc(-c2cc(-c3c[nH]nc3-c3ccccn3)ccn2)cc1 | -3.15 | 9.84 | 40.9 | 20.2 | 64.2 | 15.3 | 63.3 | 10.8 | 41 | 3.29 | 5.41 | 12.3 | 48.3 | 14.1 | 59.8 | 3.73 | 5.23 | 3.35 | 35.6 | -6.83
CN1CCC(n2cnc(-c3ccc(F)cc3)c2-c2ccnc(N)n2)CC1 | -6 | 3.04 | 7 | 2.82 | 11.9 | -0.15 | 7.75 | 2.65 | 6.83 | 1.94 | 5.74 | 1.88 | 8.15 | 2.31 | 8.97 | 1.26 | 4.21 | 2.89 | 7.64 | -3.77
CCN(CC)S(=O)(=O)c1ccc(OC)c(Nc2ncc(-c3ccccc3)o2)c1 | 4.66 | 1.69 | 28.2 | 4.61 | 32.8 | 6.41 | 38.4 | 5.31 | 38.5 | 1.63 | 8.65 | 9.09 | 41.8 | 3.01 | 28.1 | 0.5 | 4.19 | 6.09 | 36.6 | 0.5
Cc1cccc2c1NC(=O)/C2=N\Nc1ccc(S(N)(=O)=O)cc1 | 7.35 | 1.51 | 6.03 | 6.45 | 7.83 | 0.61 | 7.81 | 2.71 | 7.61 | 2.54 | 0.76 | 4.21 | 11.3 | 5.35 | 11.4 | 2.99 | 4.7 | 3.22 | 10.1 | -3.51
N#Cc1c(NC(=O)c2ccc(F)cc2)sc2c1CCCC2 | -6.51 | 0.33 | 1.93 | -0.63 | 0.11 | -1.3 | 2.69 | 1.76 | 2.3 | 1.04 | -0.02 | 0.83 | 1.49 | 1.79 | 4.24 | -0.03 | 1.01 | 3.54 | 2.41 | -1.93
CCn1cc(-c2ccnc3[nH]ccc23)c(-c2cccc(NC(=O)Nc3ccc(OCc4ccccc4)cc3)c2)n1 | 3.29 | 1.22 | -1.34 | 1.15 | 3.55 | 1.36 | 3.02 | 0.71 | 2.72 | -0.6 | -0.74 | 0.58 | 0.94 | 1.03 | 2.88 | 0.6 | 0.71 | 0.39 | 6.44 | 0.7
CNC(=O)c1cncc(/C=C/c2ccccc2Cl)c1 | 3.32 | -0.16 | 14.2 | 2.14 | 24.1 | 3.34 | 20 | 1.38 | 17.3 | 0.79 | 8.51 | 3.01 | 27 | 7.06 | 33.6 | 0.91 | 0.92 | 4.13 | 21.1 | 4.02
CC(C)COC(=O)c1ccc2c(c1)/C(=C/Nc1ccc(S(N)(=O)=O)cc1)C(=O)N2 | 0.35 | 1.63 | 21.7 | 4.36 | 26.6 | 4.24 | 33.2 | 3.65 | 28.9 | 5.23 | 43.4 | 4.12 | 28.8 | 1.58 | 36.3 | -0.71 | 4.93 | 3.59 | 20.4 | 1.97
CN(C)CCOc1ccc(-c2nc(-c3ccncc3)c(-c3ccc4c(c3)CC/C4=N\O)[nH]2)cc1 | 9.98 | 4.28 | 17.5 | 8.42 | 34.1 | 6.36 | 30.4 | 10.1 | 45.1 | 8.51 | 41.9 | 10.2 | 40.1 | 6.41 | 40.7 | 2.17 | 8.67 | 4.57 | 19.4 | -2.86
CCOc1ccc2c(-c3ccnc(Nc4cccc(C(F)(F)F)c4)n3)cnn2n1 | -3.51 | 2.13 | 4.02 | 2.46 | 4.74 | 0.25 | 1.69 | 2.99 | 3.05 | -0.14 | 2.2 | 2.21 | 3.23 | 3.73 | 7.89 | 2.18 | 3.1 | 2.04 | 8.28 | -3.01
COC(=O)Nc1nc2ccc(S(=O)(=O)c3ccc(NC(=O)Nc4cc(C(F)(F)F)ccc4F)cc3)cc2[nH]1 | -4.19 | 1.6 | -0.55 | 2.6 | -0.47 | 0.84 | 3.17 | 2.16 | 4.69 | 2.49 | 1.15 | 0.34 | 1.69 | 3.92 | 9.87 | 2.66 | 3.54 | 5.17 | 6.34 | -5.56
CC(=O)NCc1cccc(C#Cc2cncnc2Nc2ccc(OCc3cccc(F)c3)c(Cl)c2)c1 | -2.72 | -0.06 | 1.65 | 2.49 | -0.68 | 1.1 | -0.38 | 2.02 | -0.7 | 2 | 1.56 | 1.3 | 2.58 | -0.31 | 2.82 | -0.48 | 0.2 | -0.67 | -0.87 | -0.21
Fc1ccc(-c2cc(-c3c[nH]nc3-c3ccccn3)ccn2)cc1 | -4.06 | 3.42 | 14.4 | 7.22 | 29.8 | 4.15 | 28.3 | 5.44 | 16 | 3.13 | 5.68 | 5.63 | 17.4 | 4.06 | 30.4 | 4.07 | 5.67 | 2.48 | 7.82 | -7.67
O=S(=O)(CCNCc1ccc(-c2ccc3ncnc(Nc4ccc(OCc5cccc(F)c5)c(Cl)c4)c3c2)o1)c1ccccc1 | 0.68 | 3.29 | 4.49 | 5.17 | 6.8 | 1.27 | 2.88 | 5.71 | 6.36 | 2.35 | 3.4 | 5.4 | 6.85 | 5.27 | 10.1 | 4.32 | 6.67 | 4.64 | 8.2 | -7.43
O=C(O[C@H]1CN[C@H](C#Cc2cc3ncnc(Nc4ccc(Cc5ccccc5)cc4)c3s2)C1)N1CCOCC1 | -5.73 | -0.19 | -0.38 | -0.52 | 0.08 | -2.99 | -0.59 | -0.95 | 1.06 | 0.08 | 0.76 | -1.94 | 2.37 | -0.06 | 0.2 | 1.1 | 0.46 | -0.08 | -0.38 | -5.65
c1ccc(-c2nc3n(c2-c2ccc4c(c2)OCO4)CCC3)nc1 | -6.18 | 1.4 | 3.7 | 0.35 | 2.48 | 1.01 | 3.51 | 0.69 | 3.62 | 0.65 | 6.07 | 1.92 | 3.95 | 0.85 | 6.39 | 0.99 | 1.4 | 0.69 | 4.67 | -1.96
COc1ccc2[nH]c3c4[nH]c5ccc(OC)cc5c4c4c(c3c2c1)C(=O)NC4=O | -0.34 | 7.87 | 36.1 | 10.7 | 45.3 | 10.1 | 47.7 | 29.6 | 72.5 | 9.34 | 33.7 | 15.4 | 52.3 | 6.32 | 34 | 13.8 | 58.3 | 3.1 | 12.1 | 11
COc1ccc(-c2cc3c(N)ncnc3o2)cc1 | -9.7 | 0.23 | 5.63 | -0.22 | 11 | 0.58 | 11.2 | -0.72 | 9.12 | 0.76 | 2.97 | -0.25 | 10.8 | 2.28 | 11.4 | -1.19 | 1.1 | 0.1 | 5.3 | 2.44
NC(=O)c1sc(-n2cnc3ccc(C(F)(F)F)cc32)cc1OCc1ccccc1Br | -7.15 | 3.08 | 2.1 | 3.37 | 3.08 | 1.6 | 3.37 | 3.06 | 3.55 | 1.98 | 3.2 | 3.65 | 2.05 | 2.31 | 4.26 | 1.39 | 3.73 | 1.79 | 2.59 | -8.18
Cc1cccc(Nc2ncc(-c3ccccc3)o2)c1 | 4.48 | -0.07 | 8.14 | 5.02 | 19.4 | 2.38 | 21.6 | 2.49 | 13.4 | 2.39 | 5.99 | 3.68 | 19.5 | 4.34 | 14.2 | 3.9 | 4.76 | 3.13 | 18 | -1.8
COc1ccc2c(-c3ccnc(Nc4cccc(OC(F)(F)F)c4)n3)cnn2n1 | 6.82 | 3.39 | 4.4 | 3.04 | 15.7 | 1.37 | 11.9 | 4.44 | 9.67 | 0.99 | 6.33 | 4.09 | 8.45 | 4.8 | 17 | 2.4 | 5.73 | 4.05 | 19.1 | -4.17
COc1ccc(CNC(=O)c2ccc(-c3cc(-c4nnc(C)o4)ccc3C)cc2)cc1 | 11.5 | 2.05 | 0.78 | 2.7 | 4.47 | 2.42 | 5.1 | 1.38 | 4.42 | 0.75 | 6.32 | 3.15 | 5.25 | 4.76 | 6.46 | 0.25 | -0.53 | 4.31 | 4.39 | 4.83
CNC(=O)c1cccc(C#Cc2cncnc2Nc2ccc(OCc3cccc(F)c3)c(Cl)c2)c1 | 0.68 | 0.14 | 0.64 | 0.79 | 1.44 | 0.11 | 2.15 | 1.53 | 2.58 | 1.23 | 2.43 | 0.77 | 3.36 | 0.98 | 5.91 | 1.88 | 3.83 | 2.79 | 4.76 | -1.87
CC1=C(C(=O)Nc2cc(Cl)c3[nH]ncc3c2)C(c2ccc(C(F)(F)F)cc2)CC(=O)N1 (stereo not given) | -3.39 | 3.18 | 3.01 | 4.1 | 2.88 | 1.43 | 4.53 | 4.06 | 4.83 | 2.02 | 3.3 | 3.38 | 4.41 | 2.62 | 1.72 | 2.22 | 2.26 | 3.63 | 3.51 | -4.79
c1cc(-c2cnn3nc(N4CCOCC4)ccc23)nc(NC2CC2)n1 | 6.8 | 2.12 | 3.25 | 3.02 | 5.18 | 3.02 | 4.81 | 2.61 | 6.62 | 2.17 | 2.55 | 3.63 | 6.41 | 3.71 | 13.7 | 2.05 | 9.86 | 3.73 | 9.11 | -3.58
COc1cccc(-c2c[nH]c3c(N/N=C/c4ccncc4)ncnc23)c1 | -1.79 | 65 | 91.1 | 76.2 | 93.6 | 76.5 | 92.5 | 79.8 | 92.6 | 11.8 | 57.7 | 73 | 93.2 | 57.6 | 81.7 | 0.85 | 1.19 | 41.8 | 78.6 | -2.43
